MITF TRPM1 HTS: activators of MITF-driven TRPM1 promoter reporter, primary screen, cell-based, SK-MEL-5, luciferase, single point; SK-MEL-5 TRPM1-promoter luciferase, 24 h; % of positive control, neutral wells = 0; activation, % at 12.5 µM; actives 0.75% (n = 300,000);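 active = mean activation of at least 80% with every replicate also reaching 80%; inconclusive = mean reaches 80% but some replicate falls short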;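 also: 0% = neutral control wells and 100% = parthenolide positive control wells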
Wnt bcat act: Wnt/beta-catenin pathway activators, primary screen, cell-based, plate reader, single point | AID 743398, 2014 | Wnt/beta-catenin reporter cell assay, activator | activation, % at 9.35 µM | actives 1.2% (n = 300,000); in the data active = activation above about 30%, passing the limit was not always enough; inconclusive = no clear call, values can overlap the other calls;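 also: 0% = neutral control wells and 100% = positive control wells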
esBAF inh: Bmi1 luciferase reporter increase in mESCs, primary screen, esBAF inhibitor project, mouse ES cells, Bmi1 luciferase knock-in, single point; AID 602393, 2012; reporter increase, % at 12.5 µM; actives 2% (n = 350,000); 24 h; 100% = twice the neutral-well signal; in the data active = activation above about 40%; inconclusive = no clear call, values can overlap the other calls;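 also: 0% = median of the plate's neutral control wells and 100% = double that signal; a rise in the Bmi1 reporter signal indicates esBAF inhibition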
FGF22 binding: binders of human FGF22 protein, primary screen, FGF22 synaptogenesis inhibitor project, biophysical, thermal shift, single point; Fibroblast growth factor 22 (Homo sapiens), Q9HCT0; recombinant FGF22 thermal shift, SYPRO orange fluorescence; percent of sucrose octasulfate shift, DMSO zero; activity (Tm shift, normalised), % at 9.99 µM; actives 1.5% (n = 340,000);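 active = mean Tm shift, scaled 0 neutral to 100 positive control, at about 1.3% or above, every replicate too, limit read from the data; inconclusive = no clear call, values can overlap the other calls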
Target sequence (Q9HCT0 whole entry, looked up): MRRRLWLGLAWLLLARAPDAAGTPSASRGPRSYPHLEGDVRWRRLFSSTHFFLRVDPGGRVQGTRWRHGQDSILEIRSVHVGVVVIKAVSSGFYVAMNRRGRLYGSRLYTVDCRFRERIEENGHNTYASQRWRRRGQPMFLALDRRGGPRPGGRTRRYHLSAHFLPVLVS
SMARCA2 activ: SMARCA2 (BRM) function activators, primary screen, cell-based, luminescence, high throughput; MG213 cells, MMTV-luciferase reporter, dexamethasone, overnight; AID 652017, 2013; actives 1% (n = 370,000); activation, % at 9.1 µM; in the data active = activation above about 7.8%;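 also: 0% = vehicle wells and 100% = reference activator wells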
MLL AF4-AF9 inh: inhibitors of AF4 peptide binding to AF9, primary screen, biochemical, AlphaScreen, biotin-AF4 peptide, FLAG-AF9, single point. Protein AF-9 (Homo sapiens), P42568. inhibition, % at 10 µM. actives 0.47% (n = 350,000);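 active = every replicate reaching a set inhibition limit, whatever the replicate mean, cut at about 25% in these data; inconclusive = mean inhibition reaches that limit but some replicates miss it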;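 also: 0% = plate neutral control median and 100% = total signal loss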
* marks the source's active call; other numbers are inactive results. Most compounds without a hit are left out; they make up all but 4.3% or so of the library.

`Cc1ccc(C(=O)NCCn2cc(SCC(=O)Nc3nnc(C)s3)c3ccccc32)cc1` gave Wnt bcat act -5, esBAF inh 58*, FGF22 binding 0, SMARCA2 activ -3 and MLL AF4-AF9 inh 6.
Screening Cc1ccc(C(=O)Nc2ccc(N3CCN(S(C)(=O)=O)CC3)cc2)cc1 returned MITF TRPM1 HTS 15, Wnt bcat act -2, esBAF inh 6, FGF22 binding 0, SMARCA2 activ -1 and MLL AF4-AF9 inh -2.
COCc1cc(C)nc(OCC(=O)N/N=C/c2ccc(O)cc2O)c1C#N was read as MITF TRPM1 HTS -3, Wnt bcat act -3, FGF22 binding 44*, SMARCA2 activ 1 and MLL AF4-AF9 inh -3.
Screening C=CCN1C(=O)/C(=C/c2ccc(OCC(=O)O)cc2)S/C1=N/c1nccs1 returned MITF TRPM1 HTS -2, Wnt bcat act -1, FGF22 binding 0, SMARCA2 activ 2 and MLL AF4-AF9 inh 4.
`CN(CCO)S(=O)(=O)c1ccc2c(c1)C(=NNC(N)=O)c1cc(S(=O)(=O)N(C)CCO)ccc1-2` gave MITF TRPM1 HTS 0, Wnt bcat act 46*, esBAF inh -2, FGF22 binding 0, SMARCA2 activ -1 and MLL AF4-AF9 inh -9.
`O=C(Nc1ccc2oc(-c3ccccc3F)nc2c1)c1ccccc1F` gave MITF TRPM1 HTS 60, Wnt bcat act 15, esBAF inh 85*, FGF22 binding 0, SMARCA2 activ 2 and MLL AF4-AF9 inh -5.
`CCOc1cc(N2CCOCC2)c(OCC)cc1NC(=S)NCCCOC` gave MITF TRPM1 HTS 1, Wnt bcat act 1, FGF22 binding 43*, SMARCA2 activ -2 and MLL AF4-AF9 inh 0.
For O=C(NCC(F)(F)F)[C@@H]1[C@@H](CO)[C@@H]2Cn3c(ccc(-c4cccnc4)c3=O)[C@@H]2N1Cc1ccncc1 the results were esBAF inh -5, FGF22 binding 0 and MLL AF4-AF9 inh -1.
Screening CC(C)(CO)CNC(=O)CCc1nnc(CCCc2ccccc2)o1 returned MITF TRPM1 HTS 24, Wnt bcat act 29, FGF22 binding 43*, SMARCA2 activ 2 and MLL AF4-AF9 inh -1.
`COCC(=O)N1[C@@H](CO)[C@@H](c2ccccc2)C12CN(C(=O)NC1CCCC1)C2` gave MLL AF4-AF9 inh -4.
For Cc1cc2oc(C(=O)Nc3cccnc3)c(C)c2cc1C the results were MITF TRPM1 HTS 77, Wnt bcat act 10, esBAF inh 78*, FGF22 binding 0, SMARCA2 activ 2 and MLL AF4-AF9 inh -4.
COc1ccc(-c2nnc(SCC(=O)N3CCCC3)o2)cc1 was read as MITF TRPM1 HTS 36, Wnt bcat act 9, esBAF inh 45*, FGF22 binding 0, SMARCA2 activ 6 and MLL AF4-AF9 inh 2.
`COc1ccc(NC(=O)Nc2ccc3c(c2)C(=O)N([C@@H](C)CO)C[C@H](C)[C@H](CN(C)S(=O)(=O)c2ccc(F)cc2)O3)cc1` gave esBAF inh 1 and FGF22 binding 0.
COc1cccc(CNC(=O)C[C@H]2CC[C@H](NC(=O)C3CCOCC3)[C@@H](CO)O2)c1 was read as esBAF inh 0, FGF22 binding 0 and MLL AF4-AF9 inh 0.
For C=CCNC(=O)CN(C(=O)Cc1ccc(Cl)cc1)c1cccc(Br)c1 the results were SMARCA2 activ 7.
`O=C(N[C@H]1CC[C@@H](CCNC(=O)C2CCCC2)O[C@H]1CO)c1ccccn1` gave esBAF inh -1, FGF22 binding 0 and MLL AF4-AF9 inh -1.
Screening COc1ccccc1CCc1nnc(CCC(=O)N(C)Cc2cccc3cnccc23)o1 returned MITF TRPM1 HTS 56, Wnt bcat act 8, esBAF inh 32, FGF22 binding 44*, SMARCA2 activ 3 and MLL AF4-AF9 inh -1.
`CC(C)CN1C(=O)[C@]2(CC(=O)N(C)C2c2ccccc2)c2cc(-n3cc(CN(C)C)nn3)ccc21` (stereo partly specified) gave SMARCA2 activ -1.
For CCc1cc(C(=O)Cc2ccccn2)c(O)cc1O the results were MITF TRPM1 HTS 2, Wnt bcat act 2, esBAF inh -6, FGF22 binding 0, SMARCA2 activ 4 and MLL AF4-AF9 inh -1.
`CN1C(=O)NC(c2ccccc2)(C(F)(F)F)S/C1=C(/C#N)c1nnc(N2CCOCC2)n1-c1ccccc1` (stereo unspecified) gave MITF TRPM1 HTS -4, Wnt bcat act 67*, FGF22 binding 0, SMARCA2 activ -1 and MLL AF4-AF9 inh 1.
For CCc1ccc(NC(=S)N(CCCN2CCOCC2)Cc2ccccn2)cc1 the results were MITF TRPM1 HTS 2, Wnt bcat act 10 and SMARCA2 activ 0.
Screening CCCCN(C)S(=O)(=O)c1ccc(C(=O)N=c2sc3cc(NC(C)=O)ccc3n2C)cc1 returned MITF TRPM1 HTS 2, Wnt bcat act 39* and SMARCA2 activ -2.
Screening O=[N+]([O-])c1ccc(Cl)c(S(=O)(=O)Nc2cccc(-c3ccc(N4CCOCC4)nn3)c2)c1 returned MITF TRPM1 HTS 86*, Wnt bcat act 10, esBAF inh 32, FGF22 binding 0, SMARCA2 activ 2 and MLL AF4-AF9 inh -1.
Screening c1csc(-c2ccc(N3CCOCC3)nn2)c1 returned MITF TRPM1 HTS 1, Wnt bcat act 34*, esBAF inh -41, FGF22 binding 0, SMARCA2 activ 1 and MLL AF4-AF9 inh -1.
COc1ccc(S(=O)(=O)Nc2ccc3c(c2)CC(=O)N([C@@H](C)CO)C[C@H](C)[C@H](CN(C)S(=O)(=O)c2cccs2)O3)cc1 was read as esBAF inh 2, FGF22 binding 0 and MLL AF4-AF9 inh 0.
`C[C@H]1CN([C@@H](C)CO)C(=O)c2cc(NC(=O)NC3CCCCC3)ccc2O[C@@H]1CN(C)Cc1ccccc1` gave esBAF inh 3, FGF22 binding 0 and MLL AF4-AF9 inh 2.
Screening O=C(Cc1ccc(Cl)c(Cl)c1)Nc1cccc2ncccc12 returned MITF TRPM1 HTS -8, Wnt bcat act 0, FGF22 binding 43*, SMARCA2 activ -2 and MLL AF4-AF9 inh 1.
Screening COC(=O)c1ccc2c(=O)n(CC3CCCO3)c(SCC(=O)Nc3ccccc3Cl)nc2c1 (stereo unspecified) returned esBAF inh 50* and SMARCA2 activ -2.
`COc1ccc(OC)c(S(=O)(=O)N2CCC(C(=O)Nc3ccc(C)c(C)c3)CC2)c1` gave MITF TRPM1 HTS -8 and SMARCA2 activ -5.
